# Test results as given in PubChem BioAssay AID912 (National Center for Advancing Translational Sciences (NCATS), 2007).
# “And” between values parts separate entries of the source, which are not always exact repeats. Identical values can stand only once. In all, about 70,000 compounds went through this assay and about 470 (0.67%) were called active. Not shown: some 18% with an inconclusive outcome. The sample as a whole holds a higher share of actives than the screen did. A number with no mark means an inactive call. Calls come from the whole dose curve.
# Test: qHTS Assay for Anthrax Lethal Toxin Internalization; note: nearly all actives have a fitted effect of over 50% in size
# Details: Cells, FRET ratio (460/530); series mostly up to 40 µM; activity change, negative = inhibition: at the top concentration
# % is set by controls: 0 for no effect and ±100 for the full control effect; potency is the fitted concentration of half-maximal effect.
Compound,"activity change, negative = inhibition",Potency
CC1CN(Cc2nc3c(c(=O)n(C)c(=O)n3C)n2Cc2cccc(Cl)c2)CC(C)O1 (centres undefined),13.8%,–
O=C1OCCC=C1[C@@H](O)CCc1ccccc1,-3.54% [at 1.6 µM],–
Cc1ccnc(N2CCC(C(=O)NC3CCCCCC3)CC2)n1,-1.2%,–
Oc1cc2c(cc1O)CN(C(=S)NCCc1ccc(Cl)cc1)CCC2,–,15.8 µM (active)
COC(=O)CCCCCN1C(=O)NC(c2ccc(-c3ccccc3)cc2)C(C(=O)OCc2ccccc2)=C1C (centres undefined),-8.5%,–
Cc1c2c(nc3ccccc13)-c1cccc(=O)n1C2,13.1%,–
COC(=O)[C@@]1(Cc2ccc(F)cc2)[C@@H]2[C@@H](CC(=O)[C@H]2CC(=O)C(=O)N2CCCC2)CN1C(=O)c1ccccc1,7.79%,–
COC(=O)[C@@]1(Cc2ccc(F)cc2)[C@H]2c3cc(C(=O)N4CCCC4)n(C[C@H](O)CO)c3C[C@H]2CN1C(=O)c1ccccc1,-7.88%,–
CC(Cc1ccccc1)C(=O)N(C)Cc1ccccc1 (centres undefined),-2.04%,–
CO[C@H]1COC(=O)[C@H](Cc2ccccc2)NC(=O)C/C=C\[C@@H](C)[C@H](OC)COC(=O)C/C=C\[C@@H]1C,30% [at 8 µM],–
COc1ccccc1CNc1ccnc(-c2c(C)noc2C)n1,-3.36%,–
N#Cc1nc(COc2ccc(-c3ccccc3)cc2)oc1NCc1cccnc1,-9.62%,–
NCC[Se][Se]CCN,–,0.0794 µM (active)
c1ccc2nc(C3=NCCN3)cnc2c1,-10.6%,–
COc1ccc(N)c(OC)c1,2.98%,–
C[C@H]1CC[C@H](C(=O)O)N[C@@H]1c1ccc(C#Cc2ccccc2)cc1,0.0911% [at 1.6 µM],–
Cn1c2c(c(=O)n(C)c1=O)C1c3ccccc3OCC1C(C)(C)O2 (centres undefined),5.14%,–
C=CCOC(=O)C(C(C)=O)C(NC(=O)OC)c1ccccc1 (centres undefined),-6.02% [at 8 µM],–
Cc1cc(C)c2nc3c(c([C@H](O)[C@@H]4CCCCN4)c2c1)CC/C3=C/c1ccc(Cl)cc1,-12.7% [at 8 µM],–
Cc1nc2cnc(N3CCNCC3)nc2n(CCc2ccccc2)c1=O,inactive,–
c1ccc(CN2CC[C@@]3(CCCNC3)C2)cc1,–,10 µM (active)
COc1ncc2nc(-c3ccc(Cl)cc3)c(=O)n(C)c2n1,-9.73%,–

Compound,"activity change, negative = inhibition",Potency
CCC[C@@H]1C[C@@]1(CCC)C(NS(=O)(=O)c1cccc2cccnc12)c1ccc(Cl)cc1 (some centres undefined),-5.82%,–
S=c1c2[nH]cnc2ncn1CCSc1ncnc2nc[nH]c12,-7.68% [at 8 µM],–
Cc1ccnc(-n2sc3ccccc3c2=O)n1,–,0.316 µM (active)
O=c1[nH]c(=O)n([C@H]2C[C@H](O)[C@H](CO)O2)cc1Br,-9.51%,–
Cc1nc2ccccc2c(=O)n1CCCn1ccnc1,6.43%,–
C/C=C/C=C/C(=O)O,1.42%,–
N[C@@H](C(=O)O)c1ccc(P(=O)(O)O)cc1,-11.7%,–
CCC(Sc1nncn1C)C(=O)Nc1nnc(-c2ccc(Cl)cc2)s1 (centres undefined),-9.91%,–
Cc1cccc(NC(=O)COc2ccccc2C)n1,-12%,–
N#Cc1nc(Cc2ccccc2)oc1NCCc1ccccc1,-5.56%,–
O=C(COc1ccccc1Cl)Nn1cnnc1,10.7%,–
COc1cc([C@H]2c3cc4c(cc3[C@@H](O[C@@H]3O[C@H]5CO[C@@H](C)O[C@]5(O)C[C@H]3O)[C@@H]3COC(=O)[C@H]23)OCO4)cc(OC)c1O,-4.25%,–
COC(=O)[C@@]1(Cc2ccccc2)[C@H]2c3cc(C(=O)N(C)C)n(CCSCCO)c3C[C@H]2CN1C(=O)c1ccccc1,-2.03%,–
CCOC(=O)C1Cn2c(nc3c(c2=O)C(C)(CC)Cc2ccccc2-3)S1 (centres undefined),–,6.31 µM (active)
CSc1ccc(-c2c(C#N)c(N)nc3c2c(C)nn3-c2ccccc2)cc1,–,1.26 µM (active)
C[N+](C)(C)CCCCCNCC12CC3CC(CC(C3)C1)C2,-4.05%,–
COc1ccccc1C(=O)C(O)c1ccccc1OC (centres undefined),0.661%,–
COc1ccccc1N1CCN(C[C@@H]2CN3C(=O)N(C)c4ccccc4C3=N2)CC1,-8.24%,–
CCCCCCOC(=O)NCC(O)c1ccccc1 (centres undefined),-2.14%,–
CO[C@@H]1COC(=O)C/C=C\[C@H](C)[C@@H](NS(=O)(=O)c2ccc(C)cc2)COC(=O)C/C=C\[C@@H]1C,-10% [at 8 µM] and -6.83% [at 8 µM],–
CC(=O)N1CCC2(CCCN(Cc3ccc(C#N)cc3)C2)CC1,5.89%,–
Cc1ccccc1N1CCN(S(=O)(=O)C[C@@]23CC[C@H](C[C@H]2NC(=O)[C@@H](N)CCS(C)(=O)=O)C3(C)C)CC1,-5.27%,–
